# Reference: PubChem BioAssay AID1508601 (ICCB-Longwood Screening Facility, Harvard Medical School, 2020)
# Values joined by “and” are separate entries in the source; they are usually repeats but may differ in a detail not shown here. Equal entries are not always repeated. Hit rate of the full screen: of about 5,700 compounds, about 85 (1%) were called active. This is one part of a sample in which actives are shown more often than they occur. Rule as the data show it: active = p53-positive nuclei above about 36% (passing the limit was not always enough); inactive = the rest.
# Tests used:
# [1] = nuclear p53 accumulation, HPV+ cells – imaging, p53-positive nuclei imaging, 24 h, 48 h (AID 1508601); details: 24/48 h
# [2] = biological target: Cellular tumor antigen p53 (Homo sapiens) (UniProt P04637); assay: as above; details: 24/48 h, stronger effect = higher value
# Sequence of Cellular tumor antigen p53 (Homo sapiens) (P04637 whole entry, looked up): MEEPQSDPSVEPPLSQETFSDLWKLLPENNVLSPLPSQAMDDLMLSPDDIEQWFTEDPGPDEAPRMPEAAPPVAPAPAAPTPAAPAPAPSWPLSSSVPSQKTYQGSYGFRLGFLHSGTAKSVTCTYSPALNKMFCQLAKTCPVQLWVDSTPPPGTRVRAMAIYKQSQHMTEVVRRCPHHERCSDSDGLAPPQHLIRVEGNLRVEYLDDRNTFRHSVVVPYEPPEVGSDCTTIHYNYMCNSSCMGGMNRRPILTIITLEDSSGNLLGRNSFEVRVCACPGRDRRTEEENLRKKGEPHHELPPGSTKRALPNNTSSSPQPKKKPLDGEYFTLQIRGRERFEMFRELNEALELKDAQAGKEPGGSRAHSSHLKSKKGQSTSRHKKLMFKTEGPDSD
# [3] = measured here: cell number at 24 h, Library stock concentration: 10 mM
# [4] = measured here: cell number at 48 h, Library stock concentration: 10 mM
# [5] = Library stock concentration: 10 mM
# [6] = measured here: p53 positive nuclei at 24 h, Library stock concentration: 10 mM
# [7] = measured here: cell number at 24 h, concentration not given here
# [8] = measured here: cell number at 48 h, concentration not given here
# [9] = measured here: p53 positive nuclei at 24 h, concentration not given here
# [10] = measured here: cell number at 24 h, Library stock concentration: 3.33 mM
# [11] = measured here: cell number at 48 h, Library stock concentration: 3.33 mM
# [12] = Library stock concentration: 3.33 mM
# [13] = measured here: p53 positive nuclei at 24 h, Library stock concentration: 3.33 mM
# [14] = measured here: cell number at 24 h, Library stock concentration: 80 uM
# [15] = measured here: cell number at 24 h, Library stock concentration: 400 uM
# [16] = measured here: cell number at 24 h, Library stock concentration: 2 mM
# [17] = measured here: cell number at 48 h, Library stock concentration: 80 uM
# [18] = measured here: cell number at 48 h, Library stock concentration: 400 uM
# [19] = measured here: cell number at 48 h, Library stock concentration: 2 mM
# [20] = Library stock concentration: 80 uM
# [21] = Library stock concentration: 400 uM
# [22] = Library stock concentration: 2 mM
# [23] = measured here: p53 positive nuclei at 24 h, Library stock concentration: 80 uM
# [24] = measured here: p53 positive nuclei at 24 h, Library stock concentration: 400 uM
# [25] = measured here: p53 positive nuclei at 24 h, Library stock concentration: 2 mM
structure (smiles),measurement,setting,value
NC(=O)c1ncn(C2OC(CO)C(O)C2O)c1O (centres undefined),"nuclei count, normalised","[1]; measured here: cell number at 24 h, Library stock concentration: 500 nM",107%
same,"nuclei count, normalised","[1]; measured here: cell number at 24 h, Library stock concentration: 1.5 uM",106%
same,"nuclei count, normalised","[1]; measured here: cell number at 24 h, Library stock concentration: 4.6 uM",114%
same,"nuclei count, normalised","[1]; measured here: cell number at 24 h, Library stock concentration: 13.7 uM",113%
same,"nuclei count, normalised","[1]; measured here: cell number at 24 h, Library stock concentration: 41 uM",103%
same,"nuclei count, normalised","[1]; measured here: cell number at 24 h, Library stock concentration: 123 uM",107%
same,"nuclei count, normalised","[1]; measured here: cell number at 24 h, Library stock concentration: 370 uM",112%
same,"nuclei count, normalised","[1]; measured here: cell number at 24 h, Library stock concentration: 1.111 mM",97.9%
same,"nuclei count, normalised","[1]; measured here: cell number at 24 h, Library stock concentration: 3.333 mM",106%
same,"nuclei count, normalised",[1]; [3],104%
same,"nuclei count, normalised","[1]; measured here: cell number at 48 h, Library stock concentration: 500 nM",106%
same,"nuclei count, normalised","[1]; measured here: cell number at 48 h, Library stock concentration: 1.5 uM",107%
same,"nuclei count, normalised","[1]; measured here: cell number at 48 h, Library stock concentration: 4.6 uM",110%
same,"nuclei count, normalised","[1]; measured here: cell number at 48 h, Library stock concentration: 13.7 uM",108%
same,"nuclei count, normalised","[1]; measured here: cell number at 48 h, Library stock concentration: 41 uM",107%
same,"nuclei count, normalised","[1]; measured here: cell number at 48 h, Library stock concentration: 123 uM",107%
same,"nuclei count, normalised","[1]; measured here: cell number at 48 h, Library stock concentration: 370 uM",113%
same,"nuclei count, normalised","[1]; measured here: cell number at 48 h, Library stock concentration: 1.111 mM",105%
same,"nuclei count, normalised","[1]; measured here: cell number at 48 h, Library stock concentration: 3.333 mM",108%
same,"nuclei count, normalised",[1]; [4],102%
same,"p53-positive nuclei, normalised",[2]; Library stock concentration: 500 nM,-0.204% (inactive)
same,"p53-positive nuclei, normalised",[2]; Library stock concentration: 1.5 uM,-0.0465% (inactive)
same,"p53-positive nuclei, normalised",[2]; Library stock concentration: 4.6 uM,0.0159% (inactive)
same,"p53-positive nuclei, normalised",[2]; Library stock concentration: 13.7 uM,-0.0544% (inactive)
same,"p53-positive nuclei, normalised",[2]; Library stock concentration: 41 uM,-0.167% (inactive)
same,"p53-positive nuclei, normalised",[2]; Library stock concentration: 123 uM,-0.128% (inactive)
same,"p53-positive nuclei, normalised",[2]; Library stock concentration: 370 uM,-0.0645% (inactive)
same,"p53-positive nuclei, normalised",[2]; Library stock concentration: 1.111 mM,-0.129% (inactive)
same,"p53-positive nuclei, normalised",[2]; Library stock concentration: 3.333 mM,-0.208% (inactive)
same,"p53-positive nuclei, normalised",[2]; [5],-0.16% (inactive)
same,"p53-positive nuclei, normalised","[2]; measured here: p53 positive nuclei at 24 h, Library stock concentration: 500 nM",-0.239%
same,"p53-positive nuclei, normalised","[2]; measured here: p53 positive nuclei at 24 h, Library stock concentration: 1.5 uM",-0.0183%
same,"p53-positive nuclei, normalised","[2]; measured here: p53 positive nuclei at 24 h, Library stock concentration: 4.6 uM",-0.139%
same,"p53-positive nuclei, normalised","[2]; measured here: p53 positive nuclei at 24 h, Library stock concentration: 13.7 uM",-0.19%
same,"p53-positive nuclei, normalised","[2]; measured here: p53 positive nuclei at 24 h, Library stock concentration: 41 uM",-0.128%
same,"p53-positive nuclei, normalised","[2]; measured here: p53 positive nuclei at 24 h, Library stock concentration: 123 uM",0.0805%
same,"p53-positive nuclei, normalised","[2]; measured here: p53 positive nuclei at 24 h, Library stock concentration: 370 uM",-0.0891%
same,"p53-positive nuclei, normalised","[2]; measured here: p53 positive nuclei at 24 h, Library stock concentration: 1.111 mM",-0.183%
same,"p53-positive nuclei, normalised","[2]; measured here: p53 positive nuclei at 24 h, Library stock concentration: 3.333 mM",-0.128%
same,"p53-positive nuclei, normalised",[2]; [6],-0.0747%
O=C(c1cn2cccnc2n1)N1CCCC(Cn2cc(C3CCCC3)nn2)C1 (centres undefined),"nuclei count, normalised",[1]; [7],84.5%
same,"nuclei count, normalised",[1]; [8],92.1%
same,"p53-positive nuclei, normalised",[2]; concentration not given here,-0.0576% (inactive)
same,"p53-positive nuclei, normalised",[2]; [9],-0.142%
C#C[C@]1(O)CCC2C3CCc4cc(O)ccc4C3CC[C@@]21C (some centres undefined),"nuclei count, normalised",[1]; [7],85.4%
same,"nuclei count, normalised",[1]; [8],37.7%
same,"p53-positive nuclei, normalised",[2]; concentration not given here,83% (active)
same,"p53-positive nuclei, normalised",[2]; [9],8.99%
C#C[C@@]1(O)CC[C@H]2[C@@H]3CCc4cc(O)ccc4[C@@H]3CC[C@@]21C,"nuclei count, normalised",[1]; [10],80.8%
same,"nuclei count, normalised",[1]; [11],66.7%
same,"p53-positive nuclei, normalised",[2]; [12],15.7% (inactive)
same,"p53-positive nuclei, normalised",[2]; [13],2.17%
C#C[C@]1(O)CC[C@@H]2[C@@H]3CCc4cc(O)ccc4[C@@H]3CC[C@@]21C,"nuclei count, normalised",[1]; [14],97.1%
same,"nuclei count, normalised",[1]; [15],108%
same,"nuclei count, normalised",[1]; [16],101%
same,"nuclei count, normalised",[1]; [3],72.9%
same,"nuclei count, normalised",[1]; [17],108%
same,"nuclei count, normalised",[1]; [18],108%
same,"nuclei count, normalised",[1]; [19],102%
same,"nuclei count, normalised",[1]; [4],30.5%
same,"p53-positive nuclei, normalised",[2]; [20],0.0565% (inactive)
same,"p53-positive nuclei, normalised",[2]; [21],0.0172% (inactive)
same,"p53-positive nuclei, normalised",[2]; [22],0.0704% (inactive)
same,"p53-positive nuclei, normalised",[2]; [5],76.1% (inactive)
same,"p53-positive nuclei, normalised",[2]; [23],-0.0527%
same,"p53-positive nuclei, normalised",[2]; [24],0.068%
same,"p53-positive nuclei, normalised",[2]; [25],0.0711%
same,"p53-positive nuclei, normalised",[2]; [6],6.02%
C#CCOc1ccc2c(c1)c(-c1ccc(C(C)C)cc1)nc(=O)n2C(C)C,"nuclei count, normalised","[1]; measured here: cell number at 24 h, Library stock concentration: 46 uM",104%
same,"nuclei count, normalised","[1]; measured here: cell number at 24 h, Library stock concentration: 278 uM",110%
same,"nuclei count, normalised","[1]; measured here: cell number at 24 h, Library stock concentration: 1.67 mM",104%
same,"nuclei count, normalised",[1]; [3],112%
same,"nuclei count, normalised","[1]; measured here: cell number at 48 h, Library stock concentration: 46 uM",101%
same,"nuclei count, normalised","[1]; measured here: cell number at 48 h, Library stock concentration: 278 uM",101%
same,"nuclei count, normalised","[1]; measured here: cell number at 48 h, Library stock concentration: 1.67 mM",97.6%
same,"nuclei count, normalised",[1]; [4],101%
same,"p53-positive nuclei, normalised",[2]; Library stock concentration: 46 uM,-0.166% (inactive)
same,"p53-positive nuclei, normalised",[2]; Library stock concentration: 278 uM,0.0283% (inactive)
same,"p53-positive nuclei, normalised",[2]; Library stock concentration: 1.67 mM,0.0841% (inactive)
same,"p53-positive nuclei, normalised",[2]; [5],-0.00718% (inactive)
same,"p53-positive nuclei, normalised","[2]; measured here: p53 positive nuclei at 24 h, Library stock concentration: 46 uM",-0.153%
same,"p53-positive nuclei, normalised","[2]; measured here: p53 positive nuclei at 24 h, Library stock concentration: 278 uM",-0.218%
same,"p53-positive nuclei, normalised","[2]; measured here: p53 positive nuclei at 24 h, Library stock concentration: 1.67 mM",-0.0911%
same,"p53-positive nuclei, normalised",[2]; [6],-0.218%
O=C(O)C=Cc1ccc(Cn2ccnc2)cc1,"nuclei count, normalised",[1]; [14],111%
same,"nuclei count, normalised",[1]; [15],104%
same,"nuclei count, normalised",[1]; [16],103%
same,"nuclei count, normalised",[1]; [10],103% and 107%
same,"nuclei count, normalised",[1]; [3],108%
same,"nuclei count, normalised",[1]; [17],108%
same,"nuclei count, normalised",[1]; [18],104%
same,"nuclei count, normalised",[1]; [19],103%
same,"nuclei count, normalised",[1]; [11],110% and 99.3%
same,"nuclei count, normalised",[1]; [4],103%
same,"p53-positive nuclei, normalised",[2]; [20],0.0181% (inactive)
same,"p53-positive nuclei, normalised",[2]; [21],0.0683% (inactive)
same,"p53-positive nuclei, normalised",[2]; [22],0.0233% (inactive)
same,"p53-positive nuclei, normalised",[2]; [12],-0.0503% (inactive) and -0.0965% (inactive)
same,"p53-positive nuclei, normalised",[2]; [5],-0.178% (inactive)
same,"p53-positive nuclei, normalised",[2]; [23],0.0685%
same,"p53-positive nuclei, normalised",[2]; [24],0.0107%
same,"p53-positive nuclei, normalised",[2]; [25],0.0098%
same,"p53-positive nuclei, normalised",[2]; [13],-0.252% and -0.232%
same,"p53-positive nuclei, normalised",[2]; [6],-0.12%
